# Reference: paper PMC7862700, “An all-to-all approach to the identification of sequence-specific readers for epigenetic DNA modifications on cytosine”
# Experiments:
# Assay in all cases: DAPPL (digital affinity profiling via proximity ligation, sequencing); 10 mM Tris-HCl pH 7.5, 50 mM NaCl, 1 mM DTT, 4% glycerol, room temperature, 30 min; GST-TFs on glutathione beads, 16-mer random dsDNA library, 0.1% formaldehyde crosslink after washing; high values mean tight binding
# FLI1 = molecular target: T1, FLI1 (Homo sapiens, UniProt Q01543 1-452); conditions: protein: recombinant; tags: N-terminal GST; dsDNA, one strand shown
# T1 sequence: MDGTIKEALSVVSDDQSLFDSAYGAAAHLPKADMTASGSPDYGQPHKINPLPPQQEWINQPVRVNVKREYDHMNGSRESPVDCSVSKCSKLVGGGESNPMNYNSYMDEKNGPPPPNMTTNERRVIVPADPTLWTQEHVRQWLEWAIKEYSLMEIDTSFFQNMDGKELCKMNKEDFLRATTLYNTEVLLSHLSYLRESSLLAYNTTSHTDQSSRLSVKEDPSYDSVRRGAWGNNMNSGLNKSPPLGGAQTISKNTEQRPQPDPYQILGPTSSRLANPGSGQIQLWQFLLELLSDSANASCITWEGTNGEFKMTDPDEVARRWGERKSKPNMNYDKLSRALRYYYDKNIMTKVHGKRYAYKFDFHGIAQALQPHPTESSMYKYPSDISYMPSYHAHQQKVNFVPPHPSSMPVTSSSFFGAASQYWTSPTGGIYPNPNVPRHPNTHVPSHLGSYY
# How it was run: (§1)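 A tag-only sample was pooled with DNA-barcoded human transcription factors that had been expressed in yeast as GST fusions and captured on glutathione beads. The pools were incubated for 30 min at room temperature with 200 nmole of a random double-stranded 16-mer DNA library in Tris/NaCl/DTT/glycerol buffer, then washed, crosslinked with 0.1% formaldehyde, proximity-ligated (BsaI/T4 ligase, 1 h, 37 °C), PCR-amplified and sequenced on an Illumina NextSeq500. Binding signal is each hexamer's read frequency for a factor divided by its frequency for the tag-only sample.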
# ELK1 = molecular target: T2, ELK1 (Homo sapiens, UniProt P19419 1-428); conditions: protein: recombinant; tags: N-terminal GST; dsDNA, one strand shown
# T2 sequence: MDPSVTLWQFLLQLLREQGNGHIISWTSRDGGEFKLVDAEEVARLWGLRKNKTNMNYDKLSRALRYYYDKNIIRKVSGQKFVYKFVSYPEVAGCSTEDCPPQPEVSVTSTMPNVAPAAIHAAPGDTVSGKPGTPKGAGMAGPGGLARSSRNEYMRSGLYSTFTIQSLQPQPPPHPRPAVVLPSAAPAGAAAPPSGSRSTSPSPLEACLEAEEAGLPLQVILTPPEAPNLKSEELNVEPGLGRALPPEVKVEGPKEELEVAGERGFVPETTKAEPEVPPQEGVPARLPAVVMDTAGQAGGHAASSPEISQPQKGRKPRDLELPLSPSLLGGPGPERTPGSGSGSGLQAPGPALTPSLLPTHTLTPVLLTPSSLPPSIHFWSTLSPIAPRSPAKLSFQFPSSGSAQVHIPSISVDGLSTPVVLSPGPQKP
# How it was run: as §1
# GABPA = molecular target: T3, GABPA (Homo sapiens, UniProt Q06546 1-454); conditions: protein: recombinant; tags: N-terminal GST; dsDNA, one strand shown
# T3 sequence: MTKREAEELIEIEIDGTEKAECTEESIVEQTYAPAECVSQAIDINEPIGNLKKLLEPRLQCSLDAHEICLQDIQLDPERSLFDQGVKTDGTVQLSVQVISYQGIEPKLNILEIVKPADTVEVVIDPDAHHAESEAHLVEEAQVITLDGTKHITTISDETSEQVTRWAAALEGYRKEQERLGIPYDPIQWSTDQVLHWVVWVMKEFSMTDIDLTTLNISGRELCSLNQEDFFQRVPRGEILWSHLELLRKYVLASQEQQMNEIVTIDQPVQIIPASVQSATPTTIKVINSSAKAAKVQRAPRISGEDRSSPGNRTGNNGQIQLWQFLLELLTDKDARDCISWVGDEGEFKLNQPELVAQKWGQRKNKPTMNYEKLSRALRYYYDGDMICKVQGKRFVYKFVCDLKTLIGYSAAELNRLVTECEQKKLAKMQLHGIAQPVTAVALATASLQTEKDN
# How it was run: as §1
# ERG = molecular target: T4, ERG (Homo sapiens, UniProt P11308 1-479); conditions: protein: recombinant; tags: N-terminal GST; dsDNA, one strand shown
# T4 sequence: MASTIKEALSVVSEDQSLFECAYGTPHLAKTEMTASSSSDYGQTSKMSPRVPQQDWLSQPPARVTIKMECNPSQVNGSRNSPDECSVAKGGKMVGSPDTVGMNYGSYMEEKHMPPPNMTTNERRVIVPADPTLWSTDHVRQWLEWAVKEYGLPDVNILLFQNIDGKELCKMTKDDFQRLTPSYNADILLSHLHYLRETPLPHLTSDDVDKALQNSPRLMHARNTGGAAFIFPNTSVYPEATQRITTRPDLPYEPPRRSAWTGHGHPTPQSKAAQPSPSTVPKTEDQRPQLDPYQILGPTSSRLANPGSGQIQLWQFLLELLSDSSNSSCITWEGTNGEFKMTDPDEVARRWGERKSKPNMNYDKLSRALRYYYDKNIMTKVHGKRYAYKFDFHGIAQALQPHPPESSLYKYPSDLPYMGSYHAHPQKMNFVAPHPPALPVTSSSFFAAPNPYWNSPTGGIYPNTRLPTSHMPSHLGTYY
# How it was run: as §1
# ELF1 = ELF1 (Homo sapiens, UniProt P32519 1-619); conditions: protein: recombinant; tags: N-terminal GST; dsDNA, one strand shown
# Chain of ELF1 (P32519 whole entry): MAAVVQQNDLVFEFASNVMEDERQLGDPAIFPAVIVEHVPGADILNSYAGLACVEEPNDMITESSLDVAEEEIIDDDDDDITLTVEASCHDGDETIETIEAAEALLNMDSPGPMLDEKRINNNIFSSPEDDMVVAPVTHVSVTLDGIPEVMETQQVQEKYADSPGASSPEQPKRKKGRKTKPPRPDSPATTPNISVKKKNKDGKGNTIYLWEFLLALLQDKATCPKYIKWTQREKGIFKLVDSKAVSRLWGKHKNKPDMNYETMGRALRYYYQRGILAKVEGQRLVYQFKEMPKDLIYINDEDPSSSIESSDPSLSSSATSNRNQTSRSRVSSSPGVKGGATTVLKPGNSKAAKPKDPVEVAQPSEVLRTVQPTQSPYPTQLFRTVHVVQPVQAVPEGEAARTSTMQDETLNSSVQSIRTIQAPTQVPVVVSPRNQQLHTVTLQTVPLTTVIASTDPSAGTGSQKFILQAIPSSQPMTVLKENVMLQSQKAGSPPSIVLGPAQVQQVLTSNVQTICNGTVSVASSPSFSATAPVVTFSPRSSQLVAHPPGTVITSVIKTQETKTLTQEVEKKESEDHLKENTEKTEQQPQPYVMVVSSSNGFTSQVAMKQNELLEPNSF
# How it was run: as §1
# EHF = molecular target: T5, EHF (Homo sapiens, UniProt Q9NZC4 1-300); conditions: protein: recombinant; tags: N-terminal GST; dsDNA, one strand shown
# T5 sequence: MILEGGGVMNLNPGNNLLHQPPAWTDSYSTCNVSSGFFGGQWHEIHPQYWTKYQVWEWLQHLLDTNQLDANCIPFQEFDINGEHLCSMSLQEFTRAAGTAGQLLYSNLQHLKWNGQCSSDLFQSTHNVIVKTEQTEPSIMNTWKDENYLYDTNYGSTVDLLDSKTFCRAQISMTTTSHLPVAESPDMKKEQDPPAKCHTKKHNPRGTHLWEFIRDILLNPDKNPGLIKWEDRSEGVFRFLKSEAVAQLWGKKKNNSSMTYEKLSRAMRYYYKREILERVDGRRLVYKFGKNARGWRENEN
# How it was run: as §1
# SPI1 = SPI1 (Homo sapiens, UniProt P17947 1-270); conditions: protein: recombinant; tags: N-terminal GST; dsDNA, one strand shown
# How it was run: as §1
# SPIB = SPIB (Homo sapiens, UniProt Q01892 1-262); conditions: protein: recombinant; tags: N-terminal GST; dsDNA, one strand shown
# Chain of SPIB (Q01892 whole entry): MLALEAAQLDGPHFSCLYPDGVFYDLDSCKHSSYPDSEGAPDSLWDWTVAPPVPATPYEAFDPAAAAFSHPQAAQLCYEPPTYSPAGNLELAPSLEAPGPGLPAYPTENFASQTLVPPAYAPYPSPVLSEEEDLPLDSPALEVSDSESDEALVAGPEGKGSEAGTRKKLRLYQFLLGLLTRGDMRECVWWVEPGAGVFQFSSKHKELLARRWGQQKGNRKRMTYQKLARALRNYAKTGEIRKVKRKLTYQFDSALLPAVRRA
# How it was run: as §1
# ELK3 = molecular target: T6, ELK3 (Homo sapiens, UniProt P41970 1-407); conditions: protein: recombinant; tags: N-terminal GST; dsDNA, one strand shown
# T6 sequence: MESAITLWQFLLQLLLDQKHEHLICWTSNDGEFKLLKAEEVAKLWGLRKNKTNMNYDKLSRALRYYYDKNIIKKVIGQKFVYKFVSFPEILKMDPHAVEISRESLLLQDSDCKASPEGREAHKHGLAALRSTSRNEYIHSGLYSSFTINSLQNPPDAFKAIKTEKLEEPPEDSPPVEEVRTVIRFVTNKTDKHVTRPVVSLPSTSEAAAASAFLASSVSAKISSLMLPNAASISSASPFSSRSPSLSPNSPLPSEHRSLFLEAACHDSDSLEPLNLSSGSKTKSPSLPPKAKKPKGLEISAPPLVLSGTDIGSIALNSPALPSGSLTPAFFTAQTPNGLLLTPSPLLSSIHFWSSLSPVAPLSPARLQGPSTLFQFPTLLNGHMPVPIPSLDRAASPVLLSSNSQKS
# How it was run: as §1
# FEV = molecular target: T7, FEV (Homo sapiens, UniProt Q99581 1-238); conditions: protein: recombinant; tags: N-terminal GST; dsDNA, one strand shown
# T7 sequence: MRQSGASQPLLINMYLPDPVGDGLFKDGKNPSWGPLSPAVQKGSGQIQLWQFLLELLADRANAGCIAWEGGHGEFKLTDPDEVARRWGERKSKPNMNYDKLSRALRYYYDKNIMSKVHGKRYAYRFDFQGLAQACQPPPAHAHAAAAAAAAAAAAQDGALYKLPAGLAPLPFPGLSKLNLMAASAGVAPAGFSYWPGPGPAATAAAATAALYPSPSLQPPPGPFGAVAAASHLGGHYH
# How it was run: as §1
# ETV5 = ETV5 (Homo sapiens, UniProt P41161 1-510); conditions: protein: recombinant; tags: N-terminal GST; dsDNA, one strand shown
# Chain of ETV5 (P41161 whole entry): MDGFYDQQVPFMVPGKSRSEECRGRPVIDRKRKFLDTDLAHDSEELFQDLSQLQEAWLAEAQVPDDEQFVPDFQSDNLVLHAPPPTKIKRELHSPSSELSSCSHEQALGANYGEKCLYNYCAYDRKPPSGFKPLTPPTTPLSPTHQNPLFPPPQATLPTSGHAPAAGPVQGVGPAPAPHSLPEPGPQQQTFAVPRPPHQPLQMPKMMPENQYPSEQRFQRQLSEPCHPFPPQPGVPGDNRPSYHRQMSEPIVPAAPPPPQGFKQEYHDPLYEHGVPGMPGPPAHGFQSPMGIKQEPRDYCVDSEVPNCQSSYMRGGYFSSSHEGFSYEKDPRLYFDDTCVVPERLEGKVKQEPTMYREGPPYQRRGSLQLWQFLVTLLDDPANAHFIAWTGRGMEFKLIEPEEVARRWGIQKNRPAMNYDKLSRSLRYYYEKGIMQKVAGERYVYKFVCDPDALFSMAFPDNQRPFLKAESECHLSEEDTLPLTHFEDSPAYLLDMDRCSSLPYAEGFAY
# How it was run: as §1
# HSF1 = HSF1 (Homo sapiens, UniProt Q00613 1-529); conditions: protein: recombinant; tags: N-terminal GST; chain copies: 3; dsDNA, one strand shown
# Chain of HSF1 (Q00613 whole entry): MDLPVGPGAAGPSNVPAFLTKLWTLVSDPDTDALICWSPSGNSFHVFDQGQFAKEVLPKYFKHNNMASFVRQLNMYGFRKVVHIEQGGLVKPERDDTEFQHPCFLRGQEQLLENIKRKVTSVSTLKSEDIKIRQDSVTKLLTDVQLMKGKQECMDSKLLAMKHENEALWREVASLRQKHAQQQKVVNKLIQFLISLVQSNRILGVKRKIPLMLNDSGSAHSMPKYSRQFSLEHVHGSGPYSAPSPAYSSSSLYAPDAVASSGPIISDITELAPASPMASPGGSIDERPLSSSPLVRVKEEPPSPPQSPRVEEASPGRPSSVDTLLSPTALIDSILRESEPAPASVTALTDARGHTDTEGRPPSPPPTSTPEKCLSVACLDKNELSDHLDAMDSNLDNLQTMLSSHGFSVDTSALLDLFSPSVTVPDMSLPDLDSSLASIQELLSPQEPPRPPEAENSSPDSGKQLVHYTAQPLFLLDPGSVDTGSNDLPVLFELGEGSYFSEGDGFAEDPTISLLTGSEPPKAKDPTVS
# How it was run: as §1
# SPIC = molecular target: T8, SPIC (Homo sapiens, UniProt Q8N5J4 1-248); conditions: protein: recombinant; tags: N-terminal GST; dsDNA, one strand shown
# T8 sequence: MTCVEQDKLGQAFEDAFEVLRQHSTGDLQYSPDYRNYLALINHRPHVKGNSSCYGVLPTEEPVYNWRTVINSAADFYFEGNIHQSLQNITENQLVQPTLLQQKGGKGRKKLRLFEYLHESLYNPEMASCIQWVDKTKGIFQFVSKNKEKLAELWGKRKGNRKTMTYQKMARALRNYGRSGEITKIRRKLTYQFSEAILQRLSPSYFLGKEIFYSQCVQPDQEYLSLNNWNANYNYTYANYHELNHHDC
# How it was run: as §1
# ELF4 = ELF4 (Homo sapiens, UniProt Q99607 1-663); conditions: protein: recombinant; tags: N-terminal GST; dsDNA, one strand shown
# Chain of ELF4 (Q99607 whole entry): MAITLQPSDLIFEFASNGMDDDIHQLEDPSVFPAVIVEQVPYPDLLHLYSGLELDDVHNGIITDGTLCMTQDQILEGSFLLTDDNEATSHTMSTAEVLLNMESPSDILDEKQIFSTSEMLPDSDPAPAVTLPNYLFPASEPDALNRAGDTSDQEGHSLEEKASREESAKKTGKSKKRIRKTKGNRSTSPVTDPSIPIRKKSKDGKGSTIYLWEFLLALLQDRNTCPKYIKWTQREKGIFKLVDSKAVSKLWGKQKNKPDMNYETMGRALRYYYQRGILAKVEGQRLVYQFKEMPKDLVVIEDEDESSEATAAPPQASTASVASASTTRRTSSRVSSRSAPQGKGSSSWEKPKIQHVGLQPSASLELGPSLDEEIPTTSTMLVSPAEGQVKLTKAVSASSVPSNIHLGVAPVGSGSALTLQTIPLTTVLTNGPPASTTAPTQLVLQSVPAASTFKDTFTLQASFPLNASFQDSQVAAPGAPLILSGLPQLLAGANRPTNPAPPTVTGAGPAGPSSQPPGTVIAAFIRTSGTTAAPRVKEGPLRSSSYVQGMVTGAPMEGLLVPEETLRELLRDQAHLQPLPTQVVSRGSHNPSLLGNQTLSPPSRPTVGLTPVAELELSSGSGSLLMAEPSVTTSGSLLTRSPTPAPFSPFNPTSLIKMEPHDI
# How it was run: as §1
# ELK4 = molecular target: T9, ELK4 (Homo sapiens, UniProt P28324-2 1-405); conditions: protein: recombinant; tags: N-terminal GST; dsDNA, one strand shown
# T9 sequence: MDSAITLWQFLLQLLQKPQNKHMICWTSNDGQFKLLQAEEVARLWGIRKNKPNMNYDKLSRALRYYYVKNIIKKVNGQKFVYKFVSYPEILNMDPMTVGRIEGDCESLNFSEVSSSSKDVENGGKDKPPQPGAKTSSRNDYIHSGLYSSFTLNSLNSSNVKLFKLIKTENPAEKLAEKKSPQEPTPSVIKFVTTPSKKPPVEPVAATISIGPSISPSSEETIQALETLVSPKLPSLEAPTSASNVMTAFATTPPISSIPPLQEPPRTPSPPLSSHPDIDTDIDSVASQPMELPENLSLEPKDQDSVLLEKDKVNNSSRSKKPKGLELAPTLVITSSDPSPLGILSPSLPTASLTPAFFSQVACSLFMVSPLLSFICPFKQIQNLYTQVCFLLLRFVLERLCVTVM
# How it was run: as §1
# ETV2 = molecular target: T10, ETV2 (Homo sapiens, UniProt O00321 1-342); conditions: protein: recombinant; tags: N-terminal GST; dsDNA, one strand shown
# T10 sequence: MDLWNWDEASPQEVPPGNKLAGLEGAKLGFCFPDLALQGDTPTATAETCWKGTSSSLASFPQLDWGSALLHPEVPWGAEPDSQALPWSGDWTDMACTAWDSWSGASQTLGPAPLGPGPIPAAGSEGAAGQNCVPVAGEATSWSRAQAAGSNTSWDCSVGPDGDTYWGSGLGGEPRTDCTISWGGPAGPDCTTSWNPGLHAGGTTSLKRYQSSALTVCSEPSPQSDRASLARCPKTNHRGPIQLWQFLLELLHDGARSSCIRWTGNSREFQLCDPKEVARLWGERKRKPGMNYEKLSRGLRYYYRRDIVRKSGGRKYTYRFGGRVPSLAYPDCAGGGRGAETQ
# How it was run: as §1
# ELF3 = molecular target: T11, ELF3 (Homo sapiens, UniProt P78545 1-371); conditions: protein: recombinant; tags: N-terminal GST; dsDNA, one strand shown
# T11 sequence: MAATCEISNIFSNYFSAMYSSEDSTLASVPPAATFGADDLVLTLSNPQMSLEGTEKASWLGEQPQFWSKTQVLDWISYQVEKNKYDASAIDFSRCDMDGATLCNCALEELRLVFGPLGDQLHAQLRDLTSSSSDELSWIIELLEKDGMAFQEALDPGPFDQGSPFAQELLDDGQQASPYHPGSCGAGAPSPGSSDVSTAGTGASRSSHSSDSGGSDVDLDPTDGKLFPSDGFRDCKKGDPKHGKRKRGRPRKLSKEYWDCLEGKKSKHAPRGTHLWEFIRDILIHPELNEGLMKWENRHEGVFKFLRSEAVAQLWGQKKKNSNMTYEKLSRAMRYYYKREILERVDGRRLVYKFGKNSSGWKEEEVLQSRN
# How it was run: as §1
# CRX = CRX (Homo sapiens, UniProt O43186 1-299); conditions: protein: recombinant; tags: N-terminal GST; dsDNA, one strand shown
# Chain of CRX (O43186 whole entry): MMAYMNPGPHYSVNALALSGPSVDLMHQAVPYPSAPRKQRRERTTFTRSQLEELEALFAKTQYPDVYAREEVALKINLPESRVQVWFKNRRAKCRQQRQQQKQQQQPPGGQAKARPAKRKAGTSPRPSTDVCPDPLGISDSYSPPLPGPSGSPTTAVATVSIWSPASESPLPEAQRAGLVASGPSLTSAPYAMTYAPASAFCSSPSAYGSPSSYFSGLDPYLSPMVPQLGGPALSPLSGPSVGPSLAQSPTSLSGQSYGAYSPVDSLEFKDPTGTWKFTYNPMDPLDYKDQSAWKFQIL
# How it was run: as §1
# ETV1 = ETV1 (Homo sapiens, UniProt P50549 1-477); conditions: protein: recombinant; tags: N-terminal GST; dsDNA, one strand shown
# Chain of ETV1 (P50549 whole entry): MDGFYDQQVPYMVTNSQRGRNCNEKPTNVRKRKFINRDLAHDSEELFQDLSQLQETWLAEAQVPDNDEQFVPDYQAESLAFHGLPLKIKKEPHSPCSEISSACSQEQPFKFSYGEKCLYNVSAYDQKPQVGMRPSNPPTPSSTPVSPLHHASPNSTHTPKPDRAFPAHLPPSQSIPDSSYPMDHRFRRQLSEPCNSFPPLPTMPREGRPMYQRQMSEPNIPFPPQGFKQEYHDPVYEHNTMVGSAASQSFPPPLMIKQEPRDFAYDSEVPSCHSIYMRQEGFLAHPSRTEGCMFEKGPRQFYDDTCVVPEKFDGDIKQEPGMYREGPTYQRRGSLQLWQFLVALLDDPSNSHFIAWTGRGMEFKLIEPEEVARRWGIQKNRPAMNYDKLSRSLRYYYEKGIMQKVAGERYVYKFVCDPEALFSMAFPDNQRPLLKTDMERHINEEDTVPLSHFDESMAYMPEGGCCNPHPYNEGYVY
# How it was run: as §1
sequence,measurement,setting,value
AATTGT,binding signal,FLI1,"1.3 fold enrichment (6-mer frequency, TF over GST control)"
same,binding signal,ELK1,"1.2 fold enrichment (6-mer frequency, TF over GST control)"
same,binding signal,GABPA,"1.21 fold enrichment (6-mer frequency, TF over GST control)"
same,binding signal,ERG,"1.28 fold enrichment (6-mer frequency, TF over GST control)"
same,binding signal,ELF1,"1.27 fold enrichment (6-mer frequency, TF over GST control)"
same,binding signal,EHF,"1.23 fold enrichment (6-mer frequency, TF over GST control)"
same,binding signal,SPI1,"1.33 fold enrichment (6-mer frequency, TF over GST control)"
same,binding signal,SPIB,"1.34 fold enrichment (6-mer frequency, TF over GST control)"
same,binding signal,ELK3,"1.29 fold enrichment (6-mer frequency, TF over GST control)"
same,binding signal,FEV,"1.25 fold enrichment (6-mer frequency, TF over GST control)"
same,binding signal,ETV5,"1.2 fold enrichment (6-mer frequency, TF over GST control)"
same,binding signal,HSF1,"1.18 fold enrichment (6-mer frequency, TF over GST control)"
same,binding signal,SPIC,"1.26 fold enrichment (6-mer frequency, TF over GST control)"
same,binding signal,ELF4,"1.29 fold enrichment (6-mer frequency, TF over GST control)"
same,binding signal,ELK4,"1.14 fold enrichment (6-mer frequency, TF over GST control)"
same,binding signal,ETV2,"1.33 fold enrichment (6-mer frequency, TF over GST control)"
same,binding signal,ELF3,"1.31 fold enrichment (6-mer frequency, TF over GST control)"
same,binding signal,CRX,"1.17 fold enrichment (6-mer frequency, TF over GST control)"
same,binding signal,ETV1,"1.22 fold enrichment (6-mer frequency, TF over GST control)"
